Records with an inconclusive call do not appear. The source made the active and inactive calls. Unless noted, the call rests on the fitted dose curve; in most records, active means well fitted cell-killing curve with a large enough effect in the repeat runs; inconclusive means weak or mixed curves, or effect the other way; inactive means flat fitted curve, though single readings scatter.
Target: Thyrotropin-releasing hormone receptor (Homo sapiens) (UniProt P34981)
Test: qHTS assay to identify small molecule agonists of the thyrotropin-releasing hormone receptor (TRHR) signaling pathway (AID 1346891; calls by dose curve)
Conditions: TRHR-HEK293 calcium fluorescence, agonist mode; series mostly up to 57.6 µM; activation: at the top concentration
Outline: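 Readout was intracellular calcium fluorescence in TRHR-Hek293 cells. Cells were incubated 18 h, dye-loaded 2 h at 37 °C, and treated with compound in agonist mode.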
On the % scale 0 is the no-effect control and ±100 the full control effect.

Sequence of Thyrotropin-releasing hormone receptor (Homo sapiens) (P34981 whole entry, looked up): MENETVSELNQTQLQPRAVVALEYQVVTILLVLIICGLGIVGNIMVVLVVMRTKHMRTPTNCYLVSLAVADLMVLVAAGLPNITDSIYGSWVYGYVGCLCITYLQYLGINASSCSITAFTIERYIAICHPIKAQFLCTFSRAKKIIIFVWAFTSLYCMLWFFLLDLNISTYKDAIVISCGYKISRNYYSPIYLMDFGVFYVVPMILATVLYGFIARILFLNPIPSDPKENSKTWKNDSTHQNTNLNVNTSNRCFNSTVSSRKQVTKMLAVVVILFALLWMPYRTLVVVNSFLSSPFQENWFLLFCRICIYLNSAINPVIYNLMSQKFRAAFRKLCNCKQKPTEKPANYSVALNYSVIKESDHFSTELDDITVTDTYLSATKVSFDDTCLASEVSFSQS

Compound | activation
CC(C(=O)O)c1ccc2c(c1)Cc1cccnc1O2 (stereo not drawn) | -0.0629% [at 26.5 µM] (inactive)
Nc1ccccc1Nc1ccccc1 | -0.323% (inactive)
O=S(=O)(O)c1cc(Cl)c(Cl)cc1Cl | 2.58% (inactive)
C=CC(=O)NC(C)(C)C | 0.0592% (inactive)
C=CC(C)(O)CC/C=C(/C)CCC=C(C)C (stereo not drawn) | 0.0316% (inactive)
CCCCCO | 0.0396% (inactive)
Cc1ccc(Cl)c(OCC(O)CNC(C)(C)C)c1 (stereo not drawn) | 0.037% [at 26.5 µM] (inactive)
CC(C)(C)c1cc(C=O)cc(C(C)(C)C)c1O | 3.01% [at 26.5 µM] (inactive)
C(/C=C/C=C/Nc1ccccc1)=Nc1ccccc1 | 0.0265% (inactive)
CCCCCCCCCCCCCCCCCCCl | -0.417% [at 5.23 µM] (inactive)
C=C[Si]1(C)O[Si](C)(C=C)O[Si](C)(C=C)O[Si](C)(C=C)O1 (stereo not drawn) | 0.0324% (inactive)
CCc1ccc(C(=O)C(C)CN2CCCCC2)cc1 (stereo not drawn) | 0.123% [at 26.5 µM] (inactive)
O=C(OCCOCCOCCOC(=O)c1ccccc1)c1ccccc1 | -0.6% (inactive)
O=C(O)CCc1nc2ccccc2[nH]1 | -0.0344% [at 26.5 µM] (inactive)
CCc1c(C)[nH]c2c1C(=O)C(CN1CCOCC1)CC2 (stereo not drawn) | -0.282% [at 26.5 µM] (inactive)
CC(C)C/C=C(\C=O)c1ccccc1 | -0.686% (inactive)
c1ccc(CN(Cc2ccccc2)Cc2ccccc2)cc1 | 0.913% (inactive)
C[C@H](CN1CCCC1)C(=O)c1ccc(C(F)(F)F)cc1 | 0.249% [at 26.5 µM] (inactive)
O=C(Cl)c1ccc(F)c(Cl)c1 | -0.598% (inactive)
C[C@]12CCC(=O)C=C1[C@@H]1C[C@@H]1[C@H]1[C@@H]3[C@@H]4C[C@@H]4[C@@]4(CCC(=O)O4)[C@@]3(C)CC[C@@H]12 | 3.34% [at 26.5 µM] (inactive)

Compound | activation
O=C1OC(=O)C2CC=CCC12 (stereo not drawn) | -0.737% (inactive)
CC(C)Oc1ccccc1O | -0.594% (inactive)
c1ccc(-c2ccc(-c3ccccc3)cc2)cc1 | 0.249% [at 11.8 µM] (inactive)
COC(=O)c1cc(Cl)ccc1[N+](=O)[O-] | -0.125% (inactive)
Cc1cc(N)n(-c2ccccc2)n1 | 0.541% (inactive)
CC(C)=CCCC(C)C=O (stereo not drawn) | -0.794% (inactive)
O=C(O)c1ccc2c(c1)nc(C(=O)NC1CCN(C3CC3)CC1)n2Cc1cc(-c2ccc(Cl)s2)on1 | 2.01% [at 11.8 µM] (inactive)
O=C(O)c1ccc2cc(O)ccc2c1 | 0.0502% (inactive)
O=C1c2ccccc2C(=O)C1c1ccc2cc(S(=O)(=O)O)cc(S(=O)(=O)O)c2n1 | 0.309% (inactive)
COC(=O)/C=C/C(C)=C\C=C\C(C)=C\C=C\C=C(C)\C=C\C=C(C)\C=C\C(=O)O | -0.013% (inactive)
CC(=O)OCC(=O)[C@@]1(O)CC[C@H]2[C@@H]3CCC4=CC(=O)C=C[C@]4(C)[C@@]3(F)[C@@H](O)C[C@@]21C | -0.0422% [at 26.5 µM] (inactive)
N#Cc1ccc(CC(=O)c2cccc(C(F)(F)F)c2)cc1 | -0.181% (inactive)
CC1(COc2ccc(CC3SC(=O)NC3=O)cc2)CCCCC1 (stereo not drawn) | 4% [at 26.5 µM] (inactive)
Cc1ccc2ccccc2c1[N+](=O)[O-] | -0.158% (inactive)
C[C@H]1C[C@H]2[C@@H]3CCC4=CC(=O)C=C[C@]4(C)[C@@]3(F)[C@@H](O)C[C@]2(C)[C@@]1(O)C(=O)COP(=O)(O)O | -0.434% (inactive)
CO[C@@H]1[C@@H](O[C@@H]2O[C@H](C)[C@@H](O[C@H]3C[C@@](C)(O)[C@@H](O)[C@H](C)O3)[C@H](N(C)C)[C@H]2O)[C@@H](CC=O)C[C@@H](C)[C@@H](O[C@@H]2CC[C@H](N(C)C)[C@@H](C)O2)/C=C/C=C/C[C@@H](C)OC(=O)C[C@H]1OC(C)=O | -0.517% [at 26.5 µM] (inactive)
O=C(N[C@@H](Cc1ccccc1)[C@@H](O)C(=O)N1C[C@@H](O)[C@@H](O)C1)c1cc2cc(Cl)ccc2[nH]1 | -1.1% (inactive)
CCC(C(=O)O)c1ccc(N2Cc3ccccc3C2=O)cc1 (stereo not drawn) | 13.1% [at 26.5 µM] (inactive)
O=[N+]([O-])c1ccc(Cl)cc1Cl | 0.232% (inactive)

Test system: not listed separately
Test: Human pregnane X receptor (PXR) small molecule agonists, qHTS cell viability counter screen (AID 1346977); further: nearly all actives have a fitted effect of over 50% in size; further: potency means the concentration at half of the fitted maximal effect
Conditions: PXR-Luc HepG2 viability, CellTiter-Fluor, 24 h; series mostly up to 92.4 µM; activity change, negative = cytotoxicity: at the top concentration
Outline: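 In each well, the PXR reporter HepG2 line was checked for viability: CellTiter-Fluor reagent added 23hr post-dosing, fluorescence read after 1hr incubation at 37C.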

Compound | activity change, negative = cytotoxicity | Potency
CC(C(=O)O)c1ccc2c(c1)Cc1cccnc1O2 (stereo not drawn) | 5.35% [at 42.5 µM] (inactive) | 
Nc1ccccc1Nc1ccccc1 |  | 30.7 µM (active)
O=S(=O)(O)c1cc(Cl)c(Cl)cc1Cl | 15.8% (inactive) | 
C=CC(=O)NC(C)(C)C | 9.28% (inactive) | 
C=CC(C)(O)CC/C=C(/C)CCC=C(C)C (stereo not drawn) | 9.08% (inactive) | 
CCCCCO | 3.34% (inactive) | 
Cc1ccc(Cl)c(OCC(O)CNC(C)(C)C)c1 (stereo not drawn) | -15.4% [at 42.5 µM] (inactive) | 
CC(C)(C)c1cc(C=O)cc(C(C)(C)C)c1O | 11.6% [at 42.5 µM] (inactive) | 
C(/C=C/C=C/Nc1ccccc1)=Nc1ccccc1 | 16.6% (inactive) | 
CCCCCCCCCCCCCCCCCCCl | -2.79% [at 8.39 µM] (inactive) | 
C=C[Si]1(C)O[Si](C)(C=C)O[Si](C)(C=C)O[Si](C)(C=C)O1 (stereo not drawn) | 1.69% (inactive) | 
CCc1ccc(C(=O)C(C)CN2CCCCC2)cc1 (stereo not drawn) | -6.89% [at 42.5 µM] (inactive) | 
O=C(OCCOCCOCCOC(=O)c1ccccc1)c1ccccc1 | -0.402% (inactive) | 
O=C(O)CCc1nc2ccccc2[nH]1 | 0.553% [at 42.5 µM] (inactive) | 
CCc1c(C)[nH]c2c1C(=O)C(CN1CCOCC1)CC2 (stereo not drawn) | 5.29% [at 42.5 µM] (inactive) | 
CC(C)C/C=C(\C=O)c1ccccc1 | -16.8% (inactive) | 
c1ccc(CN(Cc2ccccc2)Cc2ccccc2)cc1 | 14.3% (inactive) | 
C[C@H](CN1CCCC1)C(=O)c1ccc(C(F)(F)F)cc1 | -28.8% [at 42.5 µM] (inactive) | 
O=C(Cl)c1ccc(F)c(Cl)c1 | -1.37% (inactive) | 
C[C@]12CCC(=O)C=C1[C@@H]1C[C@@H]1[C@H]1[C@@H]3[C@@H]4C[C@@H]4[C@@]4(CCC(=O)O4)[C@@]3(C)CC[C@@H]12 | -16.4% [at 42.5 µM] (inactive) | 

Compound | activity change, negative = cytotoxicity | Potency
O=C1OC(=O)C2CC=CCC12 (stereo not drawn) | 4.21% (inactive) | 
CC(C)Oc1ccccc1O | 14.7% (inactive) | 
c1ccc(-c2ccc(-c3ccccc3)cc2)cc1 | 0.816% [at 19 µM] (inactive) | 
COC(=O)c1cc(Cl)ccc1[N+](=O)[O-] | 0.409% (inactive) | 
Cc1cc(N)n(-c2ccccc2)n1 | 0.443% (inactive) | 
CC(C)=CCCC(C)C=O (stereo not drawn) | 11.6% (inactive) | 
O=C(O)c1ccc2c(c1)nc(C(=O)NC1CCN(C3CC3)CC1)n2Cc1cc(-c2ccc(Cl)s2)on1 | 17.8% [at 19 µM] (inactive) | 
O=C(O)c1ccc2cc(O)ccc2c1 | -1.13% (inactive) | 
O=C1c2ccccc2C(=O)C1c1ccc2cc(S(=O)(=O)O)cc(S(=O)(=O)O)c2n1 |  | 37.2 µM (active)
COC(=O)/C=C/C(C)=C\C=C\C(C)=C\C=C\C=C(C)\C=C\C=C(C)\C=C\C(=O)O | -9.68% (inactive) | 
CC(=O)OCC(=O)[C@@]1(O)CC[C@H]2[C@@H]3CCC4=CC(=O)C=C[C@]4(C)[C@@]3(F)[C@@H](O)C[C@@]21C | 14.1% [at 42.5 µM] (inactive) | 
N#Cc1ccc(CC(=O)c2cccc(C(F)(F)F)c2)cc1 | 13.3% (inactive) | 
CC1(COc2ccc(CC3SC(=O)NC3=O)cc2)CCCCC1 (stereo not drawn) | -10.9% [at 42.5 µM] (inactive) | 
Cc1ccc2ccccc2c1[N+](=O)[O-] | 0.625% (inactive) | 
C[C@H]1C[C@H]2[C@@H]3CCC4=CC(=O)C=C[C@]4(C)[C@@]3(F)[C@@H](O)C[C@]2(C)[C@@]1(O)C(=O)COP(=O)(O)O | 15.2% (inactive) | 
CO[C@@H]1[C@@H](O[C@@H]2O[C@H](C)[C@@H](O[C@H]3C[C@@](C)(O)[C@@H](O)[C@H](C)O3)[C@H](N(C)C)[C@H]2O)[C@@H](CC=O)C[C@@H](C)[C@@H](O[C@@H]2CC[C@H](N(C)C)[C@@H](C)O2)/C=C/C=C/C[C@@H](C)OC(=O)C[C@H]1OC(C)=O |  | 26.6 µM (active)
O=C(N[C@@H](Cc1ccccc1)[C@@H](O)C(=O)N1C[C@@H](O)[C@@H](O)C1)c1cc2cc(Cl)ccc2[nH]1 | -0.504% (inactive) | 
CCC(C(=O)O)c1ccc(N2Cc3ccccc3C2=O)cc1 (stereo not drawn) | 21.1% [at 42.5 µM] (inactive) | 
O=[N+]([O-])c1ccc(Cl)cc1Cl | -5.67% (inactive) | 
